Experimental findings from paper PMC5540273 (PLoS ONE, 2017) are described below.

A value given as a limit tells only on which side of the number the result lay.

One assay deals with T1, PRKR.
T1 construct: gene EIF2AK2
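Further: kd values determined as follow-up on hits from a single-replicate KINOMEscan panel screen.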

In general, Kd refers to a measure of binding affinity in units of concentration. For the compound `CCC(=O)c1c(-c2ccccc2)c2cc(Cl)ccc2c(=O)n1Cc1cc(S(C)(=O)=O)n(CC(N)=O)n1`, the Kd with PRKCH is more than 10000 nM.

As to `COc1cccc(C2=C(Nc3cccc(C(=O)O)c3)C(=O)NC2=O)c1` [SB-390770], the Kd with PRKCI was more than 10000 nM.

Consider `Cc1cc(Nc2nc(-c3cccc(C)n3)nc3ccccc23)ccn1` [GW872411], for which the equilibrium dissociation constant (Kd) in the assay with PRKD1 came out at 6.1 nM; in the assay on PRKD2 it was 9.4 nM. Regarding `Cc1cccc(-c2nc(Nc3ccc4c(cnn4C)c3)c3ccccc3n2)n1` [GW876731], the figures for the Kd in the assay with PRKD1, in the assay with PRKD2 and with PRKD3 were 7.2 nM, 12 nM and 13 nM, respectively. With `O=C1NC(=O)C(c2ccccc2)=C1Nc1cccc(O)c1` [SB-390534], in the assay on PRKR, the Kd was more than 10000 nM. Take `C[C@@H]1CC[C@H](C(=O)NC2CCCCC2)CN1c1cc(-c2ccc3c(N)n[nH]c3c2)nc(N)n1` [GSK2291363]: the Kd turned out to be 460 nM in the assay with PRKX, 210 nM in the assay with RIOK1 and 150 nM with RIOK3. Compound `Cc1ccc(Oc2ccc(Nc3ncnc4cc[nH]c34)cc2C)cn1` registered a dissociation constant (Kd) with RIOK1 of more than 10000 nM.
